Compounds with a hit are over-represented: about 7.6% of the library has one in this group of screens.
Cy5 interf NS3h – enhances or quenches Cy5 fluorescence in NS3h assay | fluorescence interference ratio at 100 µM | Cy5-dT15 DNA with NS3h, fluorescence interference; actives lie on both sides; signal over control mean, under 1 quenches | AID 720488 | 16,000 compounds, 6% hits;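 active = compound fluorescence over control fluorescence at most 0.8, a quencher, or at least a set upper limit, an enhancer; inactive = ratio between 0.8 and the set upper limit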
NS3h inh CB – blocks HCV NS3 helicase binding to DNA; NS3h Cy5-dT15 DNA binding, fluorescence polarization; inhibition, % at 100 µM; 16,000 compounds, 1.6% hits; AID 687043;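 active = inhibition above the average over every tested compound plus 3 SD, cut at about 40% in these data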
NS3h confirm – confirmation of hepatitis C virus NS3 helicase inhibitors | 240 compounds, 20% hits | inhibition, % at 100 µM | NS3h binding to Cy5-dT15 DNA, fluorescence polarization | shares compounds with NS3h inh CB;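 active = percent inhibition of 50% or more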
SSB FP counter – counter-screen for HCV NS3 helicase inhibitors: E. coli SSB binding; shares compounds with NS3h inh CB; E. coli SSB binding Cy5-dT15, fluorescence polarization; inhibition, % at 100 µM; 240 compounds, 40% hits; AID 720486;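 active = inhibition of at least 50%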;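 also: displacers lower Cy5 polarization so higher inhibition means more SSB displaced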
Target sequence (P0AGE0 whole entry, looked up): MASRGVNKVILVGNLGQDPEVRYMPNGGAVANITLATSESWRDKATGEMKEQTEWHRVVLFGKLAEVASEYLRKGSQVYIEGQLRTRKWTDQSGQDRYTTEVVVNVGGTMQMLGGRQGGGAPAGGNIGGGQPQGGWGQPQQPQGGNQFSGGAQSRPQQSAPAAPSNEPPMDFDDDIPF
Cy5 SSB interf – Cy5 fluorescence interference in NS3h counter-screen; shares compounds with NS3h inh CB; Cy5-dT15/E. coli SSB fluorescence interference; actives lie on both sides; fluorescence interference ratio at 100 µM; 240 compounds, 8% hits; AID 720487;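 active = fluorescence interference ratio at or above 1.2, signal boosting, or at or below 0.8, signal quenching; inactive = ratio between 0.8 and 1.2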;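 also: ratio of compound well signal to mean negative control signal so 1 means no effect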
Cy5 interf conf – Cy5 fluorescence interference, confirmation counter-screen | 240 compounds, 44% hits | fluorescence interference ratio at 100 µM, hits read low | shares compounds with NS3h inh CB | Cy5-dT15 DNA/NS3h fluorescence interference counterscreen;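 active = fluorescence interference ratio at or below 0.8 quencher or at or above a set limitenhancer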;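 also: ratio of compound fluorescence to mean of negative controls so 1 means no interference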
* = called active by the depositor; ! = repeats disagree.

SMILES	Cy5 interf NS3h	NS3h inh CB	others
O=C1NC(=O)C(=Cc2ccccc2Cl)C(=O)N1	1.1	22
O=C1NC(=O)N(Cc2ccccc2)C(=O)/C1=C/c1ccc2c(c1)OCO2	0.9	8
Cc1ccc(C=C2C(=O)N(C)C(=O)N(C)C2=O)o1	1	10
COc1ccccc1CN1CCN(Cc2ccc(C)cc2)CC1	1	-14
O=C1NC(=O)C(=Cc2ccc(OCc3cccc(C(=O)O)c3)cc2)C(=O)N1	1.1	-4
Cc1ccc(-n2c(C)cc(/C=C3\C(=O)NC(=S)N(c4ccccc4)C3=O)c2C)cc1	0.97	0
Cc1ccc(N2C(=O)CC(=O)NC2=S)cc1	1	3
CC1=NN(c2ccccc2)C(=O)C1=Cc1c(O)[nH]c(=O)[nH]c1=O	0.71*	14
Cc1ccc(N2C(=O)/C(=C/c3ccc(-c4ccc(C(=O)O)cc4)o3)C(=O)NC2=S)cc1	0.99	50*	NS3h confirm=45;SSB FP counter=62*;Cy5 SSB interf=0.85;Cy5 interf conf=0.93
COc1cc(C=C2C(=O)N(C)C(=O)N(C)C2=O)ccc1OCCOc1ccccc1	0.95	5
O=[N+]([O-])c1ccc(NCCOc2cccc3ccccc23)c2ncccc12	0.75*	8
CCCCOC(=O)COc1cc(C)cc2oc(=O)c3c(c12)CCC3	1.1	54*	NS3h confirm=-3;SSB FP counter=8;Cy5 SSB interf=0.96;Cy5 interf conf=0.93
COc1ccc2[nH]cc(CCN)c2c1	0.76*	7
O=[N+]([O-])c1ccc(NCC(O)c2ccccc2)c2ncccc12 (stereo unspecified)	0.65*	36
O=C(Cn1c[n+]([N-][N+](=O)[O-])cn1)N1CCN(C(=O)Cn2c[n+]([N-][N+](=O)[O-])cn2)CC1	1.1	0
C=C(C)COc1cc(C)cc2oc(=O)c3c(c12)CCC3	1.1	17
O=C1/C(=C/c2ccc(O)cc2)N2CCC1CC2	1.1	-6
Cc1cc(C=C2C(=O)NC(=O)NC2=O)c(C)n1-c1cccnc1	1.1	47*	NS3h confirm=-3;SSB FP counter=8;Cy5 SSB interf=1;Cy5 interf conf=0.76*
COc1ccc(N2C(=O)CC(=O)NC2=S)cc1	1.1	1
COC(=O)c1[nH]cnc1C(=O)Nc1ccc(Cl)cc1C(=O)c1ccccc1	0.72*!	16
COc1ccc(CN2CCN(Cc3cccc(F)c3)CC2)cc1	0.97	-6
Cc1ccc(NC(=O)c2nc[nH]c2C(=O)Nc2ccc(Br)cc2C(=O)c2ccccc2)cc1	1.1	-2
Cc1cc(OCc2ccccc2)c2c3c(c(=O)oc2c1)CCC3	1.1	9
O=[N+]([O-])c1ccc(N2CCCC2)c(F)c1Br	0.84	-3
O=C(Cn1c[n+]([N-][N+](=O)[O-])cn1)Nc1ccc(NC(=O)Cn2c[n+]([N-][N+](=O)[O-])cn2)cc1	0.76*	-6
SMILES	Cy5 interf NS3h	NS3h inh CB	others
Cn1c(O)c(C=C2C=CC=N2)c(=O)[nH]c1=O	0.89	14
O=C1NC(=O)N(c2ccccc2)C(=O)/C1=C\c1ccc(-c2ccc(C(=O)O)cc2)o1	0.95	83*	NS3h confirm=91*;SSB FP counter=94*;Cy5 SSB interf=0.84;Cy5 interf conf=0.76*
Cc1ccc(N2C(=O)NC(=O)/C(=C/c3ccc(-c4cccc(C(=O)O)c4)o3)C2=O)cc1	1.1	50*	NS3h confirm=89*;SSB FP counter=70*;Cy5 SSB interf=0.84;Cy5 interf conf=0.9
C=CCn1c(C)c(C=C2C(=O)NC(=S)NC2=O)c2ccccc21	1	14
O=C1NC(=S)NC(=O)C1CCCC=C(Cl)Cl	0.98	29	NS3h confirm=29;SSB FP counter=41;Cy5 SSB interf=0.95;Cy5 interf conf=0.99
CN1C(=O)C(=Cc2ccc(-c3cccc(C(=O)O)c3)o2)C(=O)N(C)C1=O	0.97	32
O=C1/C(=C/c2ccccn2)N2CCC1CC2	0.97	-14
O=C1NC(=S)NC(=O)C1=Cc1ccc(-c2cc(Cl)c([N+](=O)[O-])cc2Cl)o1	0.88	25
Cc1cccc(C(=O)NC(Oc2ccccc2Cl)C(Cl)(Cl)Cl)c1 (stereo unspecified)	0.94	9
Cc1ccc(-c2ccc(C=C3C(=O)NC(=S)NC3=O)o2)cc1[N+](=O)[O-]	0.92	42*
Cc1cc(OC(C)C(=O)O)c2c3c(c(=O)oc2c1)CCC3 (stereo unspecified)	1.1	2
Cc1cc(OCc2ccc(F)cc2)c2c3c(c(=O)oc2c1)CCC3	1.1	4
O=C1NC(=S)N(c2ccccc2)C(=O)/C1=C/c1ccc(-c2ccc(C(=O)O)c(Cl)c2)o1	1.1	68*	NS3h confirm=66*;SSB FP counter=95*;Cy5 SSB interf=0.84;Cy5 interf conf=0.93
CC(C)Oc1ccc(Br)cc1C=C1C(=O)NC(=O)NC1=O	1.1	15

Screening results from PubChem.
